# Experimental data reported in PubChem BioAssay (NCI).
# “And” between values parts separate entries of the source, which are not always exact repeats. Equal entries are not always repeated. Compounds without any hit were thinned out: in the full panel of roughly 83,000, 20% have a hit.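 48-hour exposure, single concentration, 96-well plates; percent growth endpoint where 0 means no net growth. Active: below 10.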 Values without a mark were called inactive. The source made the active and inactive calls.
# Tested on: HL-60(TB) leukemia
# Assay: NCI-60 one-dose screen, 48 h (100 = growth as untreated, 0 = no growth, -100 = all killed)
# Conditions: 10 µM unless noted
row,SMILES,growth
1,Cc1ccc(/C=C2\SC(=S)N(c3ccc(F)cc3)C2=O)o1,82.8%
2,O=S(=O)(NC1c2ccccc2Oc2ccccc21)c1ccccc1,86.5%
3,Cc1ccc(NC(=S)NNC(=S)NNc2ccccc2)cc1C,20.4%
4,O=C(c1ccccc1)c1ccc(Oc2ccc([N+](=O)[O-])cc2[N+](=O)[O-])cc1,43.6%
5,O=c1[nH]c2ccccc2cc1-c1nc2ccc(Cl)cc2[nH]1,-26.1% (active)
6,CS(=O)(=O)OCC1NC(=O)C(COS(C)(=O)=O)NC1=O (centres undefined),98% and 106%
7,CO[C@]12C=C/C(=C(/C(=O)OCc3cccnc3)C(=O)CCCCCCCC[C@@]3(OC)C=C/C(=C(/C(=O)OCc4cccnc4)C(=O)CCCCCCCC1)O3)O2,-20.2% (active)
8,NS(=O)(=O)c1ccc(N2Cc3cc(Cl)ccc3OC3=C2C(=O)N(CC2CCCCC2)C3=O)cc1,-35.9% (active)
9,CN(Cc1ccccc1)c1nc(Cl)c(C2CC(c3ccc(Cl)cc3)=Cc3[nH][nH]c(=O)c32)s1 (centres undefined),104%
10,COc1ccc(/C=N/C2=C(C#N)C(c3cccc(Cl)c3)c3c(ccc4ccccc34)O2)cc1 (centres undefined),-18.6% (active)
11,Nc1nc(N)c2nc(CNc3ccc(C(=O)NC(CCC(=O)O)C(=O)O)cc3)cnc2n1 (centres undefined),35.3% and 49.9%
12,O=C(Cc1ccccc1)Nc1nc(O)c(/C=C2\C(=O)C=Cc3ccccc32)s1,103%
13,OB(O)c1cccc(-c2nc3ccc4[nH]ncc4c3c3c2CCCC3)c1F,32.1%
14,O=C(NCCc1nccs1)c1cnc2c(S)cccc2c1,16.6%
15,Cc1nn(-c2ccccc2)c(Oc2ccc(Cl)cc2)c1/C=N\N=c1/sc2ccccc2n1C,78%
16,CCN(CC)c1ccc(/C=C/C(=O)c2ccc(Nc3nc(Nc4ccccc4)nc(Nc4ccccc4)n3)cc2)cc1,45.6%
17,O=C1C=CC(=O)N1c1ccccn1,55.7%
18,NNCCc1ccccc1,107% and 98.2%
19,O=C1Nc2cc(Cl)ccc2/C1=C/c1ccc(N2CCOCC2)s1,93.4%
20,COc1cc2ncnc(-n3ncc4cc(NC(=O)Nc5ccc(Cl)c(Cl)c5)ccc43)c2cc1OC,15.3%

row,SMILES,growth
1,COc1ccc2c(c1)[nH]c(=O)c1c3cc(OC)c(OC)cc3cn21,-18.9% (active)
2,c1cc[n+](C2c3ccccc3C([n+]3ccccc3)c3ccccc32)cc1 (centres undefined),88.3%
3,COc1ccc(N)c(S)c1,93.4%
4,O=C(/C(=C/c1ccc([N+](=O)[O-])cc1)SCc1ccc(F)cc1)c1ccc(Cl)cc1,64.2%
5,COc1ccc(CCNC(=S)NN)cc1OC,92.1%
6,CCN(CC)c1ccc(/C=C/c2ccc3cc(C)ccc3[n+]2CC)cc1,-41.5% (active)
7,COc1ccc(Br)c2c1C(=O)CC2,151%
8,CC1(C(=O)O)NC(C(=O)O)Cc2c1[nH]c1ccccc21 (centres undefined),99.8%
9,C/C(=N/O)c1ccc(F)cc1,102%
10,O=C1c2cc3c(cc2-c2c1c1cc(Cl)c(Cl)cc1c(=O)n2C[C@H](O)CO)OCO3,-22.6% (active)
11,CC(=O)Nc1ccc(/C=C/C(=O)c2ccccc2)cc1,79%
12,O=C1N[C@H]2[C@H](CS[C@H]2CCCCC(=O)N(CCP(c2ccccc2)c2ccccc2)CCP(c2ccccc2)c2ccccc2)N1,72.8%
13,O=C(c1ccccc1)C(O)C(Br)(CBr)c1ccccc1 (centres undefined),65.4%
14,O=C(O)c1ccc(Br)nc1,94.4%
15,CCNCCCn1c2c(c3ccc(F)cc3c1=O)C(=O)c1cc(OC)cnc1-2,-25.5% (active)
16,COc1cccc(C2=NN3C(C2)c2cc(Br)cc(OC)c2OC32CCN(Cc3ccccc3)CC2)c1 (centres undefined),103%
17,CCN(CCO)CCC(=O)c1ccc([N+](=O)[O-])cc1,109%
18,CC1(c2ccccc2O)NN=C(/N=C/c2cccc([N+](=O)[O-])c2)N1C(Cc1c[nH]c2ccccc12)C(=O)O (centres undefined),120%
19,Cc1ccc(-c2cc(-c3cccc(Nc4ccnc5cc(Cl)ccc45)c3)nc3nc(N)[nH]c(=O)c23)cc1,58%
